Columns and labels:
Assay in all cases: DAPPL (digital affinity profiling via proximity ligation, sequencing); 10 mM Tris-HCl pH 7.5, 50 mM NaCl, 1 mM DTT, 4% glycerol, room temperature, 30 min; GST-TFs on glutathione beads, 16-mer random dsDNA library, 0.1% formaldehyde crosslink after washing; high values mean tight binding
Conditions in all cases: protein: recombinant; tags: N-terminal GST; dsDNA, one strand shown
FEV = target: T1, FEV (Homo sapiens, UniProt Q99581 1-238)
T1 sequence: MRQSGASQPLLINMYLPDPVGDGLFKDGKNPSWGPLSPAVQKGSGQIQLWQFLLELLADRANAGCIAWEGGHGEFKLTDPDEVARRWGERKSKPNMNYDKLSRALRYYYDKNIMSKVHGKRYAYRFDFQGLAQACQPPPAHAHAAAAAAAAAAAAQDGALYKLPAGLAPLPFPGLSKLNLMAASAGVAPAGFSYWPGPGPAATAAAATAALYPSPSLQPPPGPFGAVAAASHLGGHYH
Summary of the method: (§1)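 Pools of DNA-barcoded human transcription factors, expressed in yeast as GST fusions on glutathione beads and combined with a tag-only sample, were incubated with 200 nmole of a 16-mer random double-stranded DNA library. Incubation took 30 min at room temperature in Tris/NaCl/DTT/glycerol buffer and was followed by washing, 0.1% formaldehyde crosslinking, proximity ligation (BsaI/T4 ligase, 1 h, 37 °C), PCR amplification and sequencing on an Illumina NextSeq500. Binding signal is the ratio of a hexamer's read frequency for a factor to its frequency for the tag-only sample.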

ETV5 = ETV5 (Homo sapiens, UniProt P41161 1-510)
Summary of the method: as §1

SPIC = target: T2, SPIC (Homo sapiens, UniProt Q8N5J4 1-248)
T2 sequence: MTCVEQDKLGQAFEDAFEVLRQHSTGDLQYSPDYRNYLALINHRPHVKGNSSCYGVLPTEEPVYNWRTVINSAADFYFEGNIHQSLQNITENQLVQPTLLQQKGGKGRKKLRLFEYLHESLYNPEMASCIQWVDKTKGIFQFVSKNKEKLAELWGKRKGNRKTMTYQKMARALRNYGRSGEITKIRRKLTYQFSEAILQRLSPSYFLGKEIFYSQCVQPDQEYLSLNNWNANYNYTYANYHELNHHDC
Summary of the method: as §1

ELF4 = ELF4 (Homo sapiens, UniProt Q99607 1-663)
Summary of the method: as §1

ELK4 = target: T3, ELK4 (Homo sapiens, UniProt P28324-2 1-405)
T3 sequence: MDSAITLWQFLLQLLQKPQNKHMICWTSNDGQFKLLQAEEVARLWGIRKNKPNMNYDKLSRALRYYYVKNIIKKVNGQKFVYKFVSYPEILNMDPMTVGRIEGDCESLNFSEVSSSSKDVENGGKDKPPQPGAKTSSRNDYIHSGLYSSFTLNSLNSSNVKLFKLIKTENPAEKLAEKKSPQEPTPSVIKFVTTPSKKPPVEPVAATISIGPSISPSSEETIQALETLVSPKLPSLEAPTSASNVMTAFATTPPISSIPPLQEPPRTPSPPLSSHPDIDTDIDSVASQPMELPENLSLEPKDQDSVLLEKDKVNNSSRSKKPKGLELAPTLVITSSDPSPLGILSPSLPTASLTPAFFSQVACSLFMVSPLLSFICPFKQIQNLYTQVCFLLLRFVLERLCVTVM
Summary of the method: as §1

ETV2 = target: T4, ETV2 (Homo sapiens, UniProt O00321 1-342)
T4 sequence: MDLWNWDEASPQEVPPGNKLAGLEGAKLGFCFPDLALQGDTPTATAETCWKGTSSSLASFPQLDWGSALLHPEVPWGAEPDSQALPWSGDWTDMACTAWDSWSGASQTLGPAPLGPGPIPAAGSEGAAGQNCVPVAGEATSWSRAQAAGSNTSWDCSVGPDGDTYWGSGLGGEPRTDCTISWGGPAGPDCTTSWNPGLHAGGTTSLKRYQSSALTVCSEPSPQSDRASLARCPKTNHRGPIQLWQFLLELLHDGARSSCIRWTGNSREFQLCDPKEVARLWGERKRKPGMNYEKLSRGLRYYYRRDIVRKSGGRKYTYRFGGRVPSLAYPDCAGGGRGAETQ
Summary of the method: as §1

ETV1 = ETV1 (Homo sapiens, UniProt P50549 1-477)
Summary of the method: as §1

CRX = CRX (Homo sapiens, UniProt O43186 1-299)
Summary of the method: as §1

ELF3 = target: T5, ELF3 (Homo sapiens, UniProt P78545 1-371)
T5 sequence: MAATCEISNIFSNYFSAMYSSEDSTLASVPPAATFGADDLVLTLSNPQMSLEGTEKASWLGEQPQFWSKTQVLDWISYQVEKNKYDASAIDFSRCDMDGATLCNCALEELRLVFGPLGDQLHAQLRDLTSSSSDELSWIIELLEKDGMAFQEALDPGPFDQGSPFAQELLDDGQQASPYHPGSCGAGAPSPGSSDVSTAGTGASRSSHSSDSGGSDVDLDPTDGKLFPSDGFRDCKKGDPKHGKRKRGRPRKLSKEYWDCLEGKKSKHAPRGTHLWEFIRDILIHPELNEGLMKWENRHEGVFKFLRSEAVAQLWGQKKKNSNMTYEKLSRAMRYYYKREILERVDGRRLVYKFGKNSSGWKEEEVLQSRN
Summary of the method: as §1

CRX, sequence (O43186 whole entry): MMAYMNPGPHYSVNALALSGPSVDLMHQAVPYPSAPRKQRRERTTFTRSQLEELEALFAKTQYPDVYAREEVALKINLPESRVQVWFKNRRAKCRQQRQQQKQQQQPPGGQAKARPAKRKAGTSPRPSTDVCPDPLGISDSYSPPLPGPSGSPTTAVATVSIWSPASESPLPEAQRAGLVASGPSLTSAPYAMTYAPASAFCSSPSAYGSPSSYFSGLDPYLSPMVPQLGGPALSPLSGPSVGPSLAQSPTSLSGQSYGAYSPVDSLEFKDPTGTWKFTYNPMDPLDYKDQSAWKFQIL
ELF4, sequence (Q99607 whole entry): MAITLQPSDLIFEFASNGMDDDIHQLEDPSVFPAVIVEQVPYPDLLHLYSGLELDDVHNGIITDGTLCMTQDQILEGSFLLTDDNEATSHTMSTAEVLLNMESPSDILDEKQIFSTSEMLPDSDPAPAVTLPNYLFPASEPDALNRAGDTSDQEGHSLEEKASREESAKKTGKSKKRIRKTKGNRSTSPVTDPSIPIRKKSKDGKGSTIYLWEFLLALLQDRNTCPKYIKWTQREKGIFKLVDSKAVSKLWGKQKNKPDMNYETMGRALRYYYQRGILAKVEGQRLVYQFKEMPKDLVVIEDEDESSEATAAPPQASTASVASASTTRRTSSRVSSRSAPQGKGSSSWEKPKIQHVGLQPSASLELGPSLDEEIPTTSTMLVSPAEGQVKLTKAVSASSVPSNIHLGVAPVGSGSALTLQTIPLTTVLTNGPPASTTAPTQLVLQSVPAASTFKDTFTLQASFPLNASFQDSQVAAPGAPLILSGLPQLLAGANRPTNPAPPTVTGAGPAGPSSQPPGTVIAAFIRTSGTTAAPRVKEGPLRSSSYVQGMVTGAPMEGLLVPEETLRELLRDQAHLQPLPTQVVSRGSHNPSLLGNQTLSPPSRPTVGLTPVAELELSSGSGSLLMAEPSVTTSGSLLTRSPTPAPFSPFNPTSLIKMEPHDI
ETV5, sequence (P41161 whole entry): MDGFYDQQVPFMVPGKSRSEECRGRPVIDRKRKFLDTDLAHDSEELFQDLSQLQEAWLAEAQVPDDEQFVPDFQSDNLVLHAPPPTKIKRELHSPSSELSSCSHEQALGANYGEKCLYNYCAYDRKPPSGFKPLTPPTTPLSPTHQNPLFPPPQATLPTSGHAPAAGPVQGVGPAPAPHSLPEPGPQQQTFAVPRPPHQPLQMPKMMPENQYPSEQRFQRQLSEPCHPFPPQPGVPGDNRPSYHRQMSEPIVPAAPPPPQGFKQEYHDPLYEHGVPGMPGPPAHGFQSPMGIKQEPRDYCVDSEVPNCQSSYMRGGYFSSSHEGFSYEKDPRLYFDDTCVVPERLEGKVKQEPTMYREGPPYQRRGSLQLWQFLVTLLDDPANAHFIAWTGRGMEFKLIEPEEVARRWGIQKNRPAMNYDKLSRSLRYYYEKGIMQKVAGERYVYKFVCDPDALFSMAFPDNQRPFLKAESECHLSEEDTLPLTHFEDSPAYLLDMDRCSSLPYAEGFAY
ETV1, sequence (P50549 whole entry): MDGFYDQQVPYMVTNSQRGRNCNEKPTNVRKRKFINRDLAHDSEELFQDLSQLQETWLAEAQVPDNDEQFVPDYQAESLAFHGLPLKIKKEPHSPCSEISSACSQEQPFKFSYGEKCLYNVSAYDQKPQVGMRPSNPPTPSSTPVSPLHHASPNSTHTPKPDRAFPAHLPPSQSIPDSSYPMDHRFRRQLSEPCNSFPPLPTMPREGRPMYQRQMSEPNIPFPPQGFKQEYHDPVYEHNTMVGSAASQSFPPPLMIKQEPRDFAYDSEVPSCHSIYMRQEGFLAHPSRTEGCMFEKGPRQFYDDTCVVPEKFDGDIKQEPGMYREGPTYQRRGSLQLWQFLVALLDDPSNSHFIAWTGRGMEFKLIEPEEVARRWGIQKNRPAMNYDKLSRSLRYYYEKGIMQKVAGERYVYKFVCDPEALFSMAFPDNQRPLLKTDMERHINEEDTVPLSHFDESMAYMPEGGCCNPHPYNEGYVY

| Sequence | binding signal (FEV) | binding signal (ETV5) | binding signal (SPIC) | binding signal (ELF4) | binding signal (ELK4) | binding signal (ETV2) | binding signal (ETV1) | binding signal (CRX) | binding signal (ELF3) |
| --- | --- | --- | --- | --- | --- | --- | --- | --- | --- |
| CAACCA | 1.12 fold enrichment (6-mer frequency, TF over GST control) | 1.13 fold enrichment (6-mer frequency, TF over GST control) | 1.02 fold enrichment (6-mer frequency, TF over GST control) | 1.11 fold enrichment (6-mer frequency, TF over GST control) | 1.07 fold enrichment (6-mer frequency, TF over GST control) | 1.09 fold enrichment (6-mer frequency, TF over GST control) | 1.09 fold enrichment (6-mer frequency, TF over GST control) |  |  |
| ACCCTG | 1.02 fold enrichment (6-mer frequency, TF over GST control) | 1.01 fold enrichment (6-mer frequency, TF over GST control) | 1.1 fold enrichment (6-mer frequency, TF over GST control) | 1.16 fold enrichment (6-mer frequency, TF over GST control) | 1.18 fold enrichment (6-mer frequency, TF over GST control) | 1.05 fold enrichment (6-mer frequency, TF over GST control) | 1.09 fold enrichment (6-mer frequency, TF over GST control) |  |  |
| GCACTG | 1.12 fold enrichment (6-mer frequency, TF over GST control) | 1.05 fold enrichment (6-mer frequency, TF over GST control) | 1.08 fold enrichment (6-mer frequency, TF over GST control) | 1.07 fold enrichment (6-mer frequency, TF over GST control) | 1.03 fold enrichment (6-mer frequency, TF over GST control) | 1.22 fold enrichment (6-mer frequency, TF over GST control) | 1.08 fold enrichment (6-mer frequency, TF over GST control) |  |  |
| TCAACG | 1.06 fold enrichment (6-mer frequency, TF over GST control) | 1.12 fold enrichment (6-mer frequency, TF over GST control) | 1.1 fold enrichment (6-mer frequency, TF over GST control) | 1.11 fold enrichment (6-mer frequency, TF over GST control) | 1.09 fold enrichment (6-mer frequency, TF over GST control) | 1.18 fold enrichment (6-mer frequency, TF over GST control) | 1.15 fold enrichment (6-mer frequency, TF over GST control) | 1.1 fold enrichment (6-mer frequency, TF over GST control) |  |
| GCCCGC | 1.11 fold enrichment (6-mer frequency, TF over GST control) | 1.02 fold enrichment (6-mer frequency, TF over GST control) | 1.34 fold enrichment (6-mer frequency, TF over GST control) | 1.19 fold enrichment (6-mer frequency, TF over GST control) | 1.15 fold enrichment (6-mer frequency, TF over GST control) | 1.16 fold enrichment (6-mer frequency, TF over GST control) | 1.06 fold enrichment (6-mer frequency, TF over GST control) |  |  |
| CCCCGC | 1.14 fold enrichment (6-mer frequency, TF over GST control) | 1.18 fold enrichment (6-mer frequency, TF over GST control) | 1.34 fold enrichment (6-mer frequency, TF over GST control) | 1.24 fold enrichment (6-mer frequency, TF over GST control) | 1.36 fold enrichment (6-mer frequency, TF over GST control) |  | 1.17 fold enrichment (6-mer frequency, TF over GST control) | 1.01 fold enrichment (6-mer frequency, TF over GST control) | 1.29 fold enrichment (6-mer frequency, TF over GST control) |
| ACAATG | 1.08 fold enrichment (6-mer frequency, TF over GST control) | 1.11 fold enrichment (6-mer frequency, TF over GST control) | 1.08 fold enrichment (6-mer frequency, TF over GST control) | 1.13 fold enrichment (6-mer frequency, TF over GST control) | 1.16 fold enrichment (6-mer frequency, TF over GST control) |  | 1.07 fold enrichment (6-mer frequency, TF over GST control) |  | 1.17 fold enrichment (6-mer frequency, TF over GST control) |
| GCCCAT | 1.09 fold enrichment (6-mer frequency, TF over GST control) | 1.03 fold enrichment (6-mer frequency, TF over GST control) | 1.12 fold enrichment (6-mer frequency, TF over GST control) | 1.07 fold enrichment (6-mer frequency, TF over GST control) | 1.23 fold enrichment (6-mer frequency, TF over GST control) | 1.01 fold enrichment (6-mer frequency, TF over GST control) |  |  |  |
| GCGCCC | 1.08 fold enrichment (6-mer frequency, TF over GST control) | 1.04 fold enrichment (6-mer frequency, TF over GST control) | 1.01 fold enrichment (6-mer frequency, TF over GST control) | 1.19 fold enrichment (6-mer frequency, TF over GST control) | 1.02 fold enrichment (6-mer frequency, TF over GST control) | 1.02 fold enrichment (6-mer frequency, TF over GST control) | 1.05 fold enrichment (6-mer frequency, TF over GST control) |  |  |
| TGCCTA | 1.05 fold enrichment (6-mer frequency, TF over GST control) | 1 fold enrichment (6-mer frequency, TF over GST control) | 1.18 fold enrichment (6-mer frequency, TF over GST control) | 1.09 fold enrichment (6-mer frequency, TF over GST control) | 1.24 fold enrichment (6-mer frequency, TF over GST control) | 1.17 fold enrichment (6-mer frequency, TF over GST control) |  | 1.08 fold enrichment (6-mer frequency, TF over GST control) |  |
| GTCCAC | 1.08 fold enrichment (6-mer frequency, TF over GST control) | 1.07 fold enrichment (6-mer frequency, TF over GST control) | 1.05 fold enrichment (6-mer frequency, TF over GST control) | 1.06 fold enrichment (6-mer frequency, TF over GST control) | 1.07 fold enrichment (6-mer frequency, TF over GST control) | 1.14 fold enrichment (6-mer frequency, TF over GST control) |  |  |  |
| GATATG | 1.08 fold enrichment (6-mer frequency, TF over GST control) | 1.1 fold enrichment (6-mer frequency, TF over GST control) | 1.23 fold enrichment (6-mer frequency, TF over GST control) | 1.11 fold enrichment (6-mer frequency, TF over GST control) | 1.07 fold enrichment (6-mer frequency, TF over GST control) |  | 1.03 fold enrichment (6-mer frequency, TF over GST control) |  | 1.08 fold enrichment (6-mer frequency, TF over GST control) |
| ATGTCA | 1.03 fold enrichment (6-mer frequency, TF over GST control) | 1.08 fold enrichment (6-mer frequency, TF over GST control) | 1.21 fold enrichment (6-mer frequency, TF over GST control) | 1.19 fold enrichment (6-mer frequency, TF over GST control) | 1.14 fold enrichment (6-mer frequency, TF over GST control) |  | 1.11 fold enrichment (6-mer frequency, TF over GST control) |  | 1.28 fold enrichment (6-mer frequency, TF over GST control) |
| GTACTC | 1.11 fold enrichment (6-mer frequency, TF over GST control) | 1.19 fold enrichment (6-mer frequency, TF over GST control) | 1.06 fold enrichment (6-mer frequency, TF over GST control) | 1.12 fold enrichment (6-mer frequency, TF over GST control) | 1.03 fold enrichment (6-mer frequency, TF over GST control) |  | 1.1 fold enrichment (6-mer frequency, TF over GST control) |  | 1.07 fold enrichment (6-mer frequency, TF over GST control) |
| ATATGA | 1.03 fold enrichment (6-mer frequency, TF over GST control) | 1.11 fold enrichment (6-mer frequency, TF over GST control) | 1.16 fold enrichment (6-mer frequency, TF over GST control) | 1.1 fold enrichment (6-mer frequency, TF over GST control) | 1.19 fold enrichment (6-mer frequency, TF over GST control) |  | 1.05 fold enrichment (6-mer frequency, TF over GST control) | 1.02 fold enrichment (6-mer frequency, TF over GST control) | 1.1 fold enrichment (6-mer frequency, TF over GST control) |
| CGCTGC | 1.14 fold enrichment (6-mer frequency, TF over GST control) | 1.18 fold enrichment (6-mer frequency, TF over GST control) | 1.21 fold enrichment (6-mer frequency, TF over GST control) | 1.1 fold enrichment (6-mer frequency, TF over GST control) | 1.2 fold enrichment (6-mer frequency, TF over GST control) |  | 1.21 fold enrichment (6-mer frequency, TF over GST control) |  | 1.03 fold enrichment (6-mer frequency, TF over GST control) |
| TGGCCC | 1.09 fold enrichment (6-mer frequency, TF over GST control) | 1.12 fold enrichment (6-mer frequency, TF over GST control) | 1.18 fold enrichment (6-mer frequency, TF over GST control) | 1.14 fold enrichment (6-mer frequency, TF over GST control) | 1.19 fold enrichment (6-mer frequency, TF over GST control) | 1.18 fold enrichment (6-mer frequency, TF over GST control) | 1.15 fold enrichment (6-mer frequency, TF over GST control) |  |  |
| GGGCTC | 1.15 fold enrichment (6-mer frequency, TF over GST control) | 1.18 fold enrichment (6-mer frequency, TF over GST control) | 1.19 fold enrichment (6-mer frequency, TF over GST control) | 1.26 fold enrichment (6-mer frequency, TF over GST control) | 1.09 fold enrichment (6-mer frequency, TF over GST control) |  | 1.29 fold enrichment (6-mer frequency, TF over GST control) |  | 1.19 fold enrichment (6-mer frequency, TF over GST control) |

Reference: PMC7862700, “An all-to-all approach to the identification of sequence-specific readers for epigenetic DNA modifications on cytosine”
